Assay outcomes from PubChem BioAssay.
Most compounds without a hit are left out; they make up all but 3.5% or so of the library.
HSP90 inh: HSP90 refolding inhibition in rabbit reticulocyte lysate. luciferase refolding luminescence, 3 h. inhibition, % at 5.6 µM. 290,000 compounds, 0.91% hits. AID 1789;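 active means inhibition above the screen-wide mean plus 3 SD, computed separately per campaign, cut at about 16% in these data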;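 further: inhibitors lower the luminescence because luciferase stays unfolded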
TRAIL sens C8: caspase-8 TRAIL sensitization; NB7+C8 cells + TRAIL, ATPlite viability luminescence; inhibition (viability loss, TRAIL sensitization), % at 10 µM; 360,000 compounds, 1% hits; AID 624354;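 active means compounds causing at least 50% loss of cell viability in the single-dose screen, relative to plate controls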
TWEAK Fn14 block: inhibitors of TWEAK-Fn14 interaction signaling | TWEAK-stimulated Fn14 reporter cells, luciferase luminescence, 8 h | inhibition, % at 10 µM | 360,000 compounds, 2% hits | AID 1159606; in the data active means inhibition above about 50%
PPC-1+TRAIL kill: kills PPC-1 cancer cells in the presence of TRAIL; PPC-1 cells + TRAIL, ATPLite viability luminescence; cell killing (% activity), % at 4 µM or 5 µM; 220,000 compounds, 0.41% hits;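 active means cell killing above 50% in the first pass at 4 µM, then a duplicate retest at 5 µM averaging 50% or more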
TROY signal inh: TROY signaling inhibition. Q293 LMP1-TROYcd NF-kB luciferase reporter, 4 h. inhibition, % at 10 µM. 360,000 compounds, 0.98% hits. AID 1347056;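 active means compounds whose plate-normalised and pattern-corrected inhibition of the luciferase reporter signal at the single screening dose is 50% or more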
Platelet DG rel: platelet dense granule release activity; 300,000 compounds, 0.22% hits; inhibition, %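 (compounds screened at 7.5 µM in platelet-rich plasma)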; human platelet-rich plasma, SFLLRN dense granule ATP release, luminescence;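 active means mean replicate score, as percent of positive control, at or above 50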
PPC-1 tox: PPC-1 cell cytotoxicity; shares compounds with PPC-1+TRAIL kill; PPC-1 viability, ATPlite luminescence, overnight; cytotoxicity, % at 5 µM; 1,200 compounds, 50% hits; AID 1447;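 active means reconfirmed compounds whose average cytotoxicity reaches 50% or more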
Numbers stand for hits; – = inactive; · = no result shown.

SMILES	HSP90 inh	TRAIL sens C8	TWEAK Fn14 block	PPC-1+TRAIL kill	TROY signal inh	Platelet DG rel	PPC-1 tox
CCc1ccc(Nc2nnc(SCC(=O)NCCN3C(=O)CSC3=O)s2)cc1	–	58	–	–	–	–	–
COc1ccc(Nc2nc(-c3ccccc3)nc3ccccc23)cc1	–	–	–	·	–	–	·
COc1ccc(-c2sc(C(=O)c3ccc(Cl)cc3Cl)cc2CC(=O)O)cc1	–	–	–	·	–	–	·
CCN1/C(=C/c2ccc3cc(C)cc(C)c3[n+]2CC)Sc2cc(C)ccc21	–	–	–	–	–	·	–
CC(=O)NNc1nc(-c2ccccc2)c2cc(Cl)ccc2n1	·	–	–	·	–	·	·
COc1ccc(/C=C/C(=O)Nc2ccccc2C(=O)O)cc1	46	86	87	83	54	–	83
CCOc1ccc(NC(=O)CN(C)C(=O)c2c(-c3ccccc3Cl)noc2C)cc1OCC	·	–	–	·	–	–	·
CCNC(=O)C1(C)CCN(Cc2cccc(C(F)(F)F)c2)C1 (stereo not drawn)	·	–	–	·	–	·	·
CC(=O)N/N=C/c1cc(C(C)(C)C)cc(/C=N/NC(C)=O)c1O	–	–	–	·	–	–	·
Cc1ccn2cc(-c3ccc4c(c3)NC(=O)CO4)nc2c1	–	–	–	–	–	–	–
Cc1ccc(SCC(=O)OCC(=O)N2CCN(C(=O)c3ccco3)CC2)c(C)c1	·	–	–	·	–	–	·
O=C(NCc1nc2ccccc2[nH]1)C1=C[C@@H](c2ccc(Br)cc2)C[C@@H](OCc2ccc(CO)cc2)O1	–	–	–	–	–	–	·
CCCCC(=O)Nc1cccc(-c2csc(-c3ccccc3)n2)c1	–	–	–	–	–	–	·
CC1CCC(NC(=O)COC(=O)c2cccnc2Cl)CC1 (stereo not drawn)	·	–	–	·	–	·	·
CCOC(=O)C1=C(C)N(CCCC(=O)O)C(=O)NC1c1ccc([N+](=O)[O-])cc1 (stereo not drawn)	–	–	–	–	–	–	–
c1ccc2sc(NN=C3CCCCCC3)nc2c1	–	65.6	76.2	60.5	76.3	–	64.5
O=C1NC[C@@H](CCCCN2C[C@H](Cc3ccccc3)N(CCC3CCCCC3)C(=O)C2=O)N(CC2CCCCC2)C1=O	·	–	–	·	–	·	·
O=S(=O)(NCCCSc1ccccc1)c1ccccc1F	–	–	–	·	–	–	·
COc1ccc2c(C)nc(Nc3nc(-c4ccccc4)cc(=O)[nH]3)nc2c1	–	–	63.1	–	57.8	–	–
CCC1(c2ccccc2)SC(=O)NC1=O (stereo not drawn)	·	–	–	·	–	·	·
O=C(Nc1cc(C(F)(F)F)ccc1-n1cncn1)c1cn2ccccc2n1	·	–	–	·	–	·	·
N#CC1=C(N)Oc2n[nH]c(-c3cccs3)c2C1c1ccoc1 (stereo not drawn)	–	–	–	–	–	–	–
COc1ccc(CNC(=O)c2noc3c2CCCCC3)cc1	–	–	–	–	–	–	–
Cc1nn(-c2ccc(Cl)cc2)c(Cl)c1/C=C(\C#N)C(N)=O	–	–	–	–	–	–	·
C/C(=N\NC(=O)COc1ccc(C(C)(C)C)cc1)c1cc2ccccc2o1	–	84.2	–	76.8	–	–	76.7
SMILES	HSP90 inh	TRAIL sens C8	TWEAK Fn14 block	PPC-1+TRAIL kill	TROY signal inh	Platelet DG rel	PPC-1 tox
O=C(N/N=C/c1ccc(O)c(O)c1)c1cccc(S(=O)(=O)N2CCCC2)c1	·	–	–	·	–	–	·
CS(=O)(=O)N(CC(=O)N/N=C/c1cccc2c1OCCO2)c1ccccc1Br	–	–	–	–	–	–	·
CCC(=O)Nc1nc(C)c(-c2csc(Nc3ccc(S(=O)(=O)Nc4cc(C)on4)cc3)n2)s1	–	·	·	–	·	·	·
CN1CCN(CC(O)COc2ccc(Cl)cc2)CC1 (stereo not drawn)	–	–	–	–	–	–	–
O=C(COc1ccccc1)Nc1ccc(-c2nnc(-c3ccco3)o2)cc1	–	–	–	–	–	–	·
Cc1ccccc1OCC(=O)N/N=C/c1cc2ccccc2nc1Cl	–	–	–	–	–	–	·
COc1ccc(-c2nc(CCl)cs2)cc1	–	–	–	–	–	–	–
CCNC(=O)C1(C)CCN(C(=O)c2ccc(OC)cc2OC)C1 (stereo not drawn)	·	–	–	·	–	·	·
Cc1cc(C)c(C#N)c(SCC(=O)Nc2cc(C)on2)n1	·	–	–	·	–	·	·
O=C1CC(N2CCN(c3ccc(F)cc3)CC2)C(=O)N1Cc1ccc(N2CCCC2=O)cc1 (stereo not drawn)	–	–	–	–	–	–	–
Cc1noc(C)c1S(=O)(=O)Nc1ccc2c(c1)C(=O)N([C@@H](C)CO)C[C@H](C)[C@@H](CN(C)Cc1ccc(C(F)(F)F)cc1)OCCCC[C@H](C)O2	·	–	–	·	–	·	·
COc1ccc([C@H]2C[C@H](O)[C@@H](n3cc(C4CC4)nn3)CN2C(=O)c2cccs2)cc1	·	–	–	·	–	·	·
CC(C)Nc1ncnc2c1cnn2-c1ccccc1	–	–	–	·	–	–	·
O=C(Nc1ccc(N2CCOCC2)cc1)c1cn2ccccc2n1	–	81	68	81	–	68	82
COc1ccc2oc(=O)c(-c3nnc(NCc4ccco4)s3)cc2c1	–	–	–	–	–	–	·
COc1cc(NS(=O)(=O)c2ccc(NC(=O)c3cccnc3)cc2)ncn1	–	–	–	·	–	–	·
Oc1ccccc1-c1nc2cnccn2c1Nc1ccc2c(c1)OCCO2	–	–	–	–	–	–	–
Cc1ccc2ncnc(Nc3ccccc3)c2c1	–	–	–	–	–	–	·
O=S1(=O)c2cccc3cccc(c23)N1Cc1ccc(-c2nnco2)cc1	–	–	–	–	–	–	–
NC(=O)Nc1ccc(C(=O)OCC(=O)N(Cc2ccccc2)C2CCS(=O)(=O)C2)cc1 (stereo not drawn)	–	–	–	–	–	–	–
Brc1ccc2[nH]c3c(N4CCc5ccccc5C4)ncnc3c2c1	–	·	·	–	·	–	·
COc1ccc(C(C)NC(=O)C2CCCO2)cc1OC (stereo not drawn)	–	–	–	–	–	–	–
Cc1cc(C(=O)O/N=C(\N)c2ccc(C(C)(C)C)cc2)no1	–	–	–	–	–	–	·
Cc1ccc(NC(=O)Cc2cn3ccsc3n2)nc1	–	–	–	–	–	–	–
Cc1cc(F)ccc1-c1cc(C(=O)NC(C)C)[nH]n1	·	–	–	·	–	·	·
SMILES	HSP90 inh	TRAIL sens C8	TWEAK Fn14 block	PPC-1+TRAIL kill	TROY signal inh	Platelet DG rel	PPC-1 tox
CCOc1ccccc1-c1ccc2nccn2c1	·	–	–	·	–	·	·
Cn1c(C(=O)Nc2ccc3c(c2)OCCO3)cc2sccc21	–	56	–	–	–	–	–
COc1ccc(/C=C/c2cc(C(=O)O)c3ccccc3n2)cc1	–	94	77	96	–	–	96
C[C@H]1CN([C@@H](C)CO)C(=O)Cc2cc(NC(=O)C3CC3)ccc2O[C@H]1CN(C)Cc1ccc(C(=O)O)cc1	·	–	–	·	–	·	·
Cc1ccc(NCc2ccccc2O)cc1	–	–	–	–	–	–	–
O=C(CCn1c2c(c3ccccc31)CCCC2)NNC(=O)c1cccc([N+](=O)[O-])c1	–	–	–	–	–	–	·
